Screen size: about 96,000 compounds; about 20,000 (21%) were called active.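 Rule for the calls: active = CYP2C19 inhibition above a set limit at 5 µM in the primary screen (cut at about 50% in these data); inactive = the rest.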 Not all results are given here.
target: Cytochrome P450 2C19 (Homo sapiens) (UniProt P33261); experiment: blockers of cytochrome P450 2C19 activity – biochemical, luminescence, ADME assay, primary screen (AID 778); conditions: CYP2C19 Supersomes, luciferin-H EGE luminescence, 30 min; at 5 µM; hits give high values;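 note: plate controls were negative control wells for no effect and 2.5 mM tranylcypromine positive control for full effect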
Sequence (P33261 whole entry, looked up): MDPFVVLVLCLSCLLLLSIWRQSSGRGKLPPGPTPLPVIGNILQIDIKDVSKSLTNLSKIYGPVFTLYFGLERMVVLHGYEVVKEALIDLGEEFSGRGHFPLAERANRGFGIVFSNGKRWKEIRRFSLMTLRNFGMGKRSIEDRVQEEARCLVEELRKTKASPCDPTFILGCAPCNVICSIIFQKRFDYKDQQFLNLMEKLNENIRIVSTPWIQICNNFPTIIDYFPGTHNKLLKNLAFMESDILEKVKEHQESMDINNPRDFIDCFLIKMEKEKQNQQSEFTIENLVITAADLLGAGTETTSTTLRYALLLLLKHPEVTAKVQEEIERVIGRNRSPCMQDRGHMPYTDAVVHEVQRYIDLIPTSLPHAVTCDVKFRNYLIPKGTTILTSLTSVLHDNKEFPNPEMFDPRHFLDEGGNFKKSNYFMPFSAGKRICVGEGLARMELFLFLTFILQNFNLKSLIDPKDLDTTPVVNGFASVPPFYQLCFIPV

inhibition, active:
COC(=O)c1ccccc1NC(=O)c1ccccc1NS(C)(=O)=O 62.7%
O=C(COc1ccc2c3c(c(=O)oc2c1)CCC3)NC1CCCCC1 54.4%
COC(=O)COc1ccc(S(=O)(=O)Nc2ccc(NC(C)=O)cc2)cc1 69.1%
Cn1cc(CCC(=O)NCc2ccc3c(c2)OCO3)c2ccccc21 93.8%
CC1(C)NC(=O)N(CCCCSc2ccc(Cl)cc2)C1=O 87.5%
CCOC(=O)c1cc2c(ccn2C)n1CC(=O)N1CCC(C)CC1 55.4%
COc1ccccc1NC(=O)CSc1nnc(-c2ccoc2C)n1CCc1ccccc1 59.8%
CCCC(=O)N(CCc1ccccc1)Cc1nc2ccccc2c(=O)[nH]1 53.5%
OCCN(Cc1ccccc1)Cc1ccc(Cl)cc1 100%
COCCNS(=O)(=O)c1cc(Br)ccc1OC 66.9%
Cc1ccc(C(=O)NCCNS(=O)(=O)c2ccccc2)cc1 81.4%
CCCCC(=O)Nc1ccc2c(c1)OCCO2 50.3%
Cc1ccc(-c2nnn(CC(=O)N(CCO)C(C(=O)NC(C)(C)C)c3ccncc3)n2)cc1 (configuration not stated) 74%
COc1cccc(NC(=O)Cc2ccc(C)cc2)c1 57.1%
O=C(CCSc1ccccc1)NCCSc1ccccn1 71%
CCOC(=O)c1sc(C)c2c1NC(C)(c1cccc3ccccc13)NC2=O (configuration not stated) 82%
C=CCn1c(N)c(S(=O)(=O)c2cccs2)c2nc3ccccc3nc21 80.5%

inhibition, inactive:
CC1=CC(=O)C=CC1(C)C(Cl)(Cl)Cl (configuration not stated) 9.4%
Cc1ccc(S(=O)(=O)Cn2nnnc2CN2CCN(Cc3ccc4c(c3)OCO4)CC2)cc1 24.5%
CCS(=O)(=O)N1CCCC(C(=O)NCCCN(C)Cc2ccccc2)C1 (configuration not stated) -3%
Cc1ccc(C(=O)Nc2ccccc2C(=O)NC2CCCCC2)cc1S(=O)(=O)N1CCOCC1 21.5%
CCc1c(C)c2c(C)[nH]nc2oc1=O 34%
COc1ccc(-n2c(Cc3cccn3C)nnc2SCC(=O)Nc2cc(C)cc(C)c2)cc1 20.6%
Cc1cc(C)n(-c2cc(Oc3ccccc3)ncn2)n1 15.9%
CCCCNC(=O)CCn1c(=S)[nH]c2cc3c(cc2c1=O)OCO3 41.9%
COCc1[nH]nc2c1C(C1C=CCCC1)C(C#N)=C(N)O2 (configuration not stated) 17.2%
Cc1cccc(NC(=O)Cn2cc(C(=O)c3ccco3)c3ccccc32)c1 -13.3%
CCN(CC)C(=O)N1CCN(C(=O)c2ccc(C)cn2)CC1 4.3%
CCCCN(C)C(=O)C1CCN(Cc2ccccn2)CC1 -6.2%
Cc1cccc(C)c1NC(=O)c1ccc(CN2CCc3ccccc3C2)cc1 -19.5%
CC(C)c1cc(C(=O)O)on1 -10.8%
O/N=C1\CC2(Cc3nonc31)OCCO2 -5.4%
CC(=O)c1c(N2CCOCC2)nc(=S)n(-c2cc(C)ccc2C)c1C -10.5%
CC(=O)Cc1nsc(NC(=O)c2csc3c2CCCC3)n1 42.6%
O=C(CSc1nnc(Cn2cnc3ccccc32)o1)c1ccccc1 6.9%
N#CCSc1nc2ccc(N3CCOCC3)cc2c(=O)n1CCc1ccccc1 12.7%
O=C(NCCc1ccc2c(c1)OCCO2)c1cc2ccccc2o1 41.2%
COC(=O)c1cc(NC(=O)CN2CCC(C(N)=O)(N3CCCCC3)CC2)cc(C(=O)OC)c1 14.3%
Clc1cccc(-c2nc3nc4ccccc4nc3n2Cc2ccco2)c1 1.8%
CCN1CCN(C(=O)c2cc3cc4ccc(OC)cc4nc3s2)CC1 -9.4%
Cc1cc(C)nc(NC2=NCC(=O)N2c2ccc(Cl)cc2)n1 4.3%
CCc1nnc(NS(=O)(=O)c2ccc(NS(=O)(=O)c3ccccc3)cc2)s1 -6.3%
Cc1ccc(SCC2=NNC(=O)C2)cc1 7.6%
Cc1ccnc(NC(=O)c2ccc(NC(=O)c3ccco3)cc2)c1 13.1%
CCCC(=O)N1CCc2[nH]c3ccccc3c2C1 25.3%
O=C1CCCc2c1nc(-c1cccc(Cl)c1)n2O -3.8%
CCCOc1ccc(N2CC(C(=O)Nc3ccccn3)CC2=O)cc1 (configuration not stated) -18.5%
CCCC1C(c2ccccc2)C(C#N)(C#N)C2(C#N)CC1(N)NC2=O (configuration not stated) 5%
COc1ccc(NC(=O)c2c(SC)nsc2SC)cc1 7.1%
CCOC(=O)N1CCN(CC(=O)Nc2cc(C)nn2-c2nc3ccccc3s2)CC1 39.8%
CCOC(=O)CSc1nccc(N(C)C)c1C#N 25.5%
COc1ccc2[nH]c3ccc(OC)cc3c2c1 29.9%
C/C(=N\NC(=O)c1ccccc1C)c1ccc(N2CCOCC2)cc1 3.2%
CC1CCCCN1S(=O)(=O)c1ccc(C(=O)Nc2nnc(-c3cccs3)o2)cc1 (configuration not stated) 10.3%
COc1ccc(N=Cc2c(O)[nH]c3ccccc23)cc1OC 32.9%
CCCCNC(=S)NNC(=O)c1cc(C)on1 26.1%
Cn1cc([N+](=O)[O-])c(C(=O)Nc2ccc3c(c2)OCCO3)n1 43.6%
CS(=O)(=O)c1sc2nc(-c3ccccc3)cc(-c3ccccc3)c2c1N -2.6%
O=C(O)[C@@H]1CCCN1c1ncnc2sc3c(c12)CCC3 6.9%
CN(C)/C=C1/Nc2ccccc2C1=O 14.3%
Cc1cccc(Nc2ccccc2C(=O)NCc2ccco2)c1C 22.7%
COc1cccc(C2/C(=C(/O)c3ccncc3)C(=O)C(=O)N2CCCN(C)C)c1 (configuration not stated) -12.6%
CC(C)c1cc(C(=O)O)n[nH]1 -11.8%
CNC(=O)c1csc(-c2ccccc2)n1 23.7%
O=C(NCc1ccco1)C1CCCN(S(=O)(=O)c2ccccc2)C1 (configuration not stated) 40.8%
CCCc1[nH]nc2c1C(c1ccc(Br)s1)C(C#N)=C(N)O2 (configuration not stated) 34.4%
COc1ccc2[nH]c(=O)c(CN(CC3CCCO3)C(=O)Nc3ccccc3)cc2c1 (configuration not stated) 32.6%
COc1ccc(S(=O)(=O)N(C)CC(=O)Nc2ccc3c(c2)OCCO3)cc1OC 21.9%
NS(=O)(=O)c1ccc(CCNC(=O)Nc2ccc(Cl)cc2)cc1 24.5%
O=C(CN1CCCCCC1)Nc1ccc(Br)cc1Br 42.6%
O=C(CCN1C(=O)c2ccccc2C1=O)NCCN1CCOCC1 -17.4%
CCCS(=O)(=O)N1CCCC(C(=O)NCc2ccco2)C1 (configuration not stated) -10.8%
O=C(Cc1c(F)cccc1Cl)N1CCN(C(=O)c2ccco2)CC1 11.2%
Cc1nc2cc(-c3ccc(F)cc3)nn2c(N2CCOCC2)c1C 5.1%
O=C(Cn1cnc2c(nnn2-c2ccccc2)c1=O)N1CCC(Cc2ccccc2)CC1 43.2%
Cc1ccccc1-c1nnn(CC(=O)c2ccc(S(=O)(=O)N3CCCC3)cc2)n1 14.5%
COCCOC(=O)C1=C(C)Nc2nc(C)nn2C1c1ccccc1 (configuration not stated) 17.9%
Clc1ccc(-n2nnnc2CN2CCCCC2)cc1Cl 27.7%
Cc1ccc(S(=O)(=O)c2ccc(Oc3ccccc3)cc2)cc1 -11.2%
CSc1nc(C)nc2c1c(=O)n(C)c(=O)n2C -8.7%
COCCn1c(=O)[nH]c2cc(C(=O)NCc3cccnc3)ccc2c1=O 3.1%
CCS(=O)(=O)n1nc(-c2ccc(OC)cc2)nc1SC 46%
CCOc1ccc(OCC)c(NC(=O)C(NS(=O)(=O)c2ccc3c(c2)oc(=O)n3C)C(C)C)c1 (configuration not stated) 20.9%
Cc1ccn(C(CC(=O)c2ccc(Br)cc2)C(=O)O)n1 (configuration not stated) -25.7%
CCN(c1ccccc1)S(=O)(=O)c1ccc(N)cc1 12.9%
CC(C)(C)c1cc2cccnc2n1Cc1ccccc1 13.8%
CSc1nc(N)c(C#N)c(-c2ccccc2Cl)c1C#N -13.6%
CC1(C)Cc2c(sc3nc4n(c(=N)c23)CCCCC4)CO1 -6.4%
COC(=O)c1ccc(C2CC(=O)Nc3cc(OC)c(OC)cc32)cc1 (configuration not stated) 36.1%
O=C(Cn1cnc2c(cnn2-c2ccccc2)c1=O)NCc1ccccc1 -10.8%
O=C(NCc1ccco1)c1sc2cccc(F)c2c1Cl -8.9%
COc1nc(-c2ccc(Cl)cc2)ccc1-c1noc(-c2cccs2)n1 7%
C=CCc1cccc2cc(C(=O)N3CCN(C(=O)OCC)CC3)c(=O)oc12 -8%
O=C(Nc1cc(=O)[nH]c2ncnn12)c1ccccc1Cl 2.2%
CCOc1ccc(NC(=O)N2CCN(CC)CC2)cc1 -6.1%
Cc1nnc(SCC(=O)N2CCc3ccccc32)n1-c1ccccc1 3.9%
CCCS(=O)(=O)N1CCN(C(=O)c2cccs2)CC1 11%

Reference: PubChem BioAssay AID778 (Sanford-Burnham Center for Chemical Genomics, 2007)
